Measurements from the supplement of paper PMC11634586.
Structures can show the parent of a compound that is named as a salt.

system: NCI-H1688; assay: inhibition of cell viability relative to untreated control (fraction); higher = stronger growth inhibition, active = 0.5 or more; settings: 30 µM; 24 h
Description: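 Natural product library (TargetMol, 640 compounds) screened on NCI-H1688 SCLC cells at 30 µM for 24 h; viability by CCK-8 absorbance at 450 nm, normalised to untreated control and expressed as inhibition rate (fraction). Compounds with >50% reduction in viability were selected as hits.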

| Structure (SMILES) | inhibition of cell viability |
| --- | --- |
| C[C@H]1CCC/C=C/[C@@H]2C[C@H](O)C[C@H]2[C@H](O)/C=C/C(=O)O1 [Brefeldin A] | 0.704 (active) |
| C[C@H]1O[C@H](O[C@H]2[C@H](O)[C@@H](O)[C@@H](O)[C@H](O)[C@@H]2O)[C@@H](N)C[C@@H]1NC(=N)C(=O)O [Kasugamycin hydrochloride] | 0.294 (inactive) |
| COc1cc2c3c(c1OC)-c1ccccc1C[C@H]3N(C)CC2 [Nuciferine] | 0.173 (inactive) |
| O=C(/C=C/c1ccccc1)OC[C@H]1O[C@@H](O[C@@H]2OC=C[C@H]3[C@H](O)[C@@H]4O[C@]4(CO)[C@@H]23)[C@H](O)[C@@H](O)[C@@H]1O [Picroside I] | 0.253 (inactive) |
| CN1CCc2cc3c(cc2C1C1OC(=O)c2c1ccc1c2OCO1)OCO3 (single isomer, unassigned; (+)) [(+)-Bicuculline] | -0.023 (inactive) |
| C=C(C)[C@H]1Cc2c(ccc3c2O[C@@H]2COc4cc(OC)c(OC)cc4[C@@H]2C3=O)O1 [Rotenone] | 0.823 (active) |
| N#C[C@H](O[C@@H]1O[C@H](C(=O)O)[C@@H](O)[C@H](O)[C@H]1O)c1ccccc1 [Laetrile] | 0.0291 (inactive) |
| C[C@]12CCC(=O)C=C1CC[C@@H]1[C@@H]2C(=O)C[C@]2(C)C(=O)CC[C@@H]12 [Adrenosterone] | -0.0418 (inactive) |
| COc1ccc2c(c1)[nH]c1c(C)nccc12 [Harmine] | 0.462 (inactive) |
| NCCc1ccc(O)cc1 [Tyramine] | 0.176 (inactive) |
| C[C@]12CC[C@H](O)C[C@@H]1CC[C@@H]1[C@@H]2CC[C@]2(C)C(=O)CC[C@@H]12 [Epiandrosterone] | -0.0121 (inactive) |
| C=CCCCCCCCCC(=O)O[C@H]1CC[C@H]2[C@@H]3CCC4=CC(=O)C=C[C@]4(C)[C@H]3CC[C@]12C [Boldenone Undecylenate] | -0.203 (inactive) |
| CCC1(O)C(=O)OCc2c1cc1n(c2=O)Cc2cc3ccccc3nc2-1 (single isomer, unassigned; (+)) [(+)-Camptothecin] | 0.979 (active) |
| C[C@H]1C(=O)O[C@@H]2CCN3CC=C(COC(=O)[C@](C)(O)[C@]1(C)O)[C@H]23 [Monocrotaline] | 0.161 (inactive) |
| O=C1C=CC[C@@H]2[C@H]3CCCN4CCC[C@@H](CN12)[C@@H]34 [Sophocarpine] | -0.484 (inactive) |
| C[C@H]1CC(=O)C[C@@H]2CC[C@H]3[C@@H]4CC[C@H](O)[C@@]4(C)CC[C@@H]3[C@]21C [Mesterolone] | 0.237 (inactive) |
| O=C(O)C1C2CCC(O2)C1C(=O)O (stereo not given) [Sodium Demethylcantharidate] | 0.314 (inactive) |
| C[C@@H]1C(=O)O[C@H]2[C@H](O)[C@@]34O[C@@H]5OC(=O)[C@H](O)[C@@]56[C@H](C(C)(C)C)[C@H](O)C(OC3=O)[C@]64[C@@]12O (stereo not given in full) [Ginkgolide C] | -0.00562 (inactive) |
| CNC1CC(N)C(O)C(OC2OC(CO)C(O)C3OC4(OC(C(N)CO)C(O)C(O)C4O)OC23)C1O (stereo not given) [Hygromycin B] | 0.829 (active) |
| C[C@]12CC[C@H](O)C[C@H]1CC[C@@H]1[C@@H]2CC[C@]2(C)[C@@H](c3ccc(=O)oc3)CC[C@]12O [Bufalin] | 0.985 (active) |
| CN1[C@@H]2C[C@@H](OC(=O)[C@H](CO)c3ccccc3)C[C@H]1[C@@H]1O[C@@H]12 [Scopolamine HBr trihydrate] | 0.0269 (inactive) |
| CC(=O)OCC1=C(C(=O)O)N2C(=O)[C@@H](N)[C@H]2SC1 [7-Aminocephalosporanic acid] | 0.00874 (inactive) |
| C=C[C@H]1CN2CC[C@H]1C[C@@H]2[C@@H](O)c1ccnc2ccccc12 [Cinchonine] | -0.188 (inactive) |
| CCCCCCCCC(=O)NCc1ccc(O)c(OC)c1 [Nonivamide] | -0.0291 (inactive) |
| COC1=C[C@@H]2[C@@H]3Cc4ccc(OC)c(O)c4[C@]2(CCN3C)CC1=O [Sinomenine hydrochloride] | -0.0195 (inactive) |
| CC(C)=CCC[C@](C)(O)[C@H]1CC[C@]2(C)[C@@H]1[C@H](O)C[C@@H]1[C@@]3(C)CC[C@H](O)C(C)(C)[C@@H]3[C@@H](O[C@@H]3O[C@H](CO)[C@@H](O)[C@H](O)[C@H]3O)C[C@]12C [Ginsenoside Rh1] | 0.0296 (inactive) |
| COc1ccc2c3c([nH]c2c1)C(C)=NCC3 [Harmaline] | -0.11 (inactive) |
| CC[C@H]1CN2CC[C@H]1C[C@@H]2[C@@H](O)c1ccnc2ccc(OC)cc12 [Hydroquinidine] | -0.0507 (inactive) |
| COC1=C[C@]23CCCN2CCc2cc4c(cc2[C@@H]3[C@@H]1O)OCO4 [Cephalotaxine] | 0.394 (inactive) |
| COc1cccc(C=O)c1OC [o-Veratraldehyde] | -0.267 (inactive) |
